# Experimental data taken from PubChem BioAssay (Tox21).
# Results filed as inconclusive are left out. A call without a number means that no potency is given here. Calls of active or inactive are those of the source. Unless noted, the call rests on the fitted dose curve.
# Key:
# [1] = Nuclear factor erythroid 2-related factor 2/antioxidant responsive element (Nrf2/ARE) small molecule agonists: luciferase reporter gene qHTS assay in human keratinocytes (AID 1919969); further: nearly all actives have a fitted effect of over 35% in size; further: potency means the concentration at half of the fitted maximal effect
# [2] = molecular target: Gonadotropin-releasing hormone receptor (Homo sapiens) (UniProt P30968); test: Human gonadotropin-releasing hormone receptor (GnRHR) small molecule agonists, calcium flux assay in GnRHR-HEK293 cells (AID 1920063); further: nearly all actives have a fitted effect of over 35% in size
# In short: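 Cells: HEK293 stably expressing human GnRHR. Steps: overnight (18 h) culture, 1 h calcium dye loading at 37 C, compound addition, kinetic fluorescence read at 480/540 nm. Each compound tested at 15 concentrations in triplicate.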
# [3] = molecular target: KiSS-1 receptor (Homo sapiens) (UniProt Q969F8); test: Human kisspeptin (KISS1R) small molecule agonists, calcium flux assay in KISS1R-HEK293 cells (AID 1920064; active means well fitted activation curve with a large enough effect in the repeat runs)
# In short: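 Cells plated and incubated 18 h; dye added, 1 h at 37 C; compounds in DMSO pinned in; signal read at 480/540 nm every second for 3 min. Each compound tested at 15 concentrations in triplicate.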
# [4] = G protein-coupled receptor (GPCR) small molecule agonists, calcium flux assay: HEK293 wild type cell line counter screen (AID 1920065)
# In short: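 Counter-screen of the Tox21 10K library for non-specific calcium release: dye-loaded cells received compounds in DMSO and were monitored by kinetic fluorescence (480/540 nm, 3 min). Fifteen concentrations, run in triplicate.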
# [5] = p53 small molecule agonists, cell-based qHTS assay with human liver microsomes (AID 1963577);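 further: p53 response element beta-lactamase reporter cells with liver microsomes plus NADPH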
# In short: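 Metabolically competent format: test substances, human liver microsomes and NADPH (both 0.5 mg/mL final) incubated with p53RE-bla cells 16 h at 37 C. Beta-lactamase reporter signal then quantified by fluorescence.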
# [6] = p53 small molecule agonists, cell-based qHTS assay with rat liver microsomes (AID 1963578)
# In short: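 Each plate received p53RE-bla cells, then compound, then rat liver microsomes and NADPH (both 0.5 mg/mL final). Plates were held 16 h at 37 C, and beta-lactamase activity was detected with LiveBLAzer over 2 h.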
# [7] = p53 small molecule agonists, cell-based qHTS assay with human liver microsomes: qHTS cell viability counter screen (AID 1963579); further: nearly all actives have a fitted effect of over 45% in size
# In short: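 Tox21 library compounds, delivered from DMSO stocks, were tested on p53RE-bla cells together with 0.5 mg/mL human liver microsomes and 0.5 mg/mL NADPH (final) over 16 h at 37 C; CellTiter-Glo luminescence served as the cytotoxicity measure.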
# [8] = p53 small molecule agonists, cell-based qHTS assay with rat liver microsomes: qHTS cell viability counter screen (AID 1963580); further: nearly all actives have a fitted effect of over 45% in size
# In short: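 Intracellular ATP, by CellTiter-Glo luminescence, defines viability. HCT-116 p53RE-bla cells, 4,000 per well, were compound-treated in the presence of rat liver microsomes and NADPH for 16 h at 37 C.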
# [9] = p53 small molecule agonists, cell-based qHTS assay: qHTS cell viability counter screen (AID 1963581); further: nearly all actives have a fitted effect of over 45% in size
# In short: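 Cells: HCT-116 with p53 response element-driven beta-lactamase. Treatment: 16 h, 37 C, compounds in DMSO. Read: CellTiter-Glo luminescence after 30 min RT.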
# [10] = p53 small molecule agonists, cell-based qHTS assay (AID 1963582; active means well fitted activation curve with a large enough effect in the signal ratio in the repeat runs, not every such curve was filed as active; the % refers to the signal ratio)
# In short: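 Quantitative HTS in p53RE-bla cells: after a 5 h settling period, compounds delivered in DMSO were left on cells for 16 h at 37 C, and reporter induction was measured as fluorescence following 2 h substrate loading.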
# [11] = molecular target: 5-hydroxytryptamine receptor 2A (Homo sapiens) (UniProt P28223); test: 5-hydroxytryptamine receptor 2A (HTR2A) small molecule antagonists, cell-based qHTS assay (AID 1963586); further: nearly all actives have a fitted effect of over 45% in size; further: potency means the concentration at half of the fitted maximal effect
# In short: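 Antagonist-mode intracellular calcium assay: DOI (4 nM) added after 5 min compound pre-incubation at room temperature to dye-loaded HTR2A-CHO cells. Fluorescence followed for 3 min, sampled every second.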
# [12] = molecular target: 5-hydroxytryptamine receptor 2A (Homo sapiens) (UniProt P28223); test: 5-hydroxytryptamine receptor 2A (HTR2A) small molecule agonists, cell-based qHTS assay (AID 1963587); further: nearly all actives have a fitted effect of over 30% in size
# In short: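 Kinetic calcium-flux fluorescence (2 min, 1 sec intervals) after compound addition in agonist mode. HTR2A-CHO cells were cultured 18 h, then dye-loaded 1 h at 37 C.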
# [13] = molecular target: Muscarinic acetylcholine receptor M1 (Homo sapiens) (UniProt P11229); test: Cholinergic receptor muscarinic 1 (CHRM1) small molecule antagonists, cell-based qHTS assay (AID 1963588); further: nearly all actives have a fitted effect of over 40% in size; further: potency means the concentration at half of the fitted maximal effect
# In short: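 CHRM1-CHO calcium-flux assay, antagonist mode. Cells were seeded 18 h, dye-loaded 1 h at 37 C and given compound for 5 min at RT, then acetylcholine was added at 50nM. FDSS fluorescence was read 3 min; 15 concentrations, three runs.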
# [14] = molecular target: Muscarinic acetylcholine receptor M1 (Homo sapiens) (UniProt P11229); test: Cholinergic receptor muscarinic 1 (CHRM1) small molecule agonists, cell-based qHTS assay (AID 1963589); further: nearly all actives have a fitted effect of over 35% in size; further: potency means the concentration at half of the fitted maximal effect
# In short: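 Agonist-mode qHTS in CHO cells stably carrying human muscarinic M1. Intracellular calcium is tracked by fluorescence every second after compound transfer; each compound runs at 15 concentrations in three independent runs.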
# [15] = molecular target: D(2) dopamine receptor (Homo sapiens) (UniProt P14416); test: Dopamine D2 receptor (DRD2) small molecule agonists, cell-based qHTS assay (AID 1963594); further: nearly all actives have a fitted effect of over 35% in size
# In short: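 cAMP accumulation in DRD2-HEK293 cells measured by HTRF after 1 h detection; compounds added 10 min before NKH477 (200nM […]) forskolin-analogue stimulation, 30 min at room temperature, with Ro20-1724 present at 0.1 mM final.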
# [16] = molecular target: D(2) dopamine receptor (Homo sapiens) (UniProt P14416); test: Dopamine D2 receptor (DRD2) small molecule antagonists, cell-based qHTS assay (AID 1963595; active means well fitted inhibition curve with a large enough effect in the signal ratio in the repeat runs, with a control signal flat; the % refers to the signal ratio)
# In short: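 Readout: HTRF cAMP, cAMP-d2 competing with cellular cAMP for anti-cAMP cryptate, read after 1 h. Cells: DRD2-HEK293. Conditions: 0.1 mM Ro20-1724, 12 nM quinpirole, 200 nM NKH477, 30 min RT.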
# [17] = molecular target: Beta-2 adrenergic receptor (Homo sapiens) (UniProt P07550); test: Adrenergic beta2 receptor (ADRB2) small molecule antagonists, cell-based qHTS assay (AID 1963592); further: series mostly up to about 92 µM; nearly all actives have a fitted effect of over 50% in size
# In short: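 Cells (CHO, stable ADRB2 overexpression) incubated 18-20hr at 37C; compounds added from DMSO; agonist mix (1nM isoproterenol, 100uM IBMX, 25uM Ro-20-1724) added; 0.5hr RT; d2-cAMP and anti-cAMP-cryptate added; 1hr RT; 665/615 nm read.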
# [18] = cAMP Responsive Elements (CRE) small molecule agonists, cell-based qHTS assay (AID 1963590)
# In short: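 Agonist mode qHTS in CRE-bla HEK 293T cells: compounds dosed from DMSO for 3 h at 37 C/5% CO2, followed by LiveBLAzer B/G FRET substrate for 2 h at room temperature.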
# [19] = cAMP Responsive Elements (CRE) small molecule antagonists, cell-based qHTS assay (AID 1963591; active means well fitted inhibition curve with a large enough effect in the signal ratio in the repeat runs, not every such curve was filed as active; the % refers to the signal ratio)
# In short: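 Antagonist mode: test compounds are co-incubated with the adenylyl cyclase activator NKH477 (0.25 uM final) on CRE-bla HEK293T cells for 3 h at 37 °C, followed by LiveBLAzer substrate loading.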
# [20] = molecular target: Beta-2 adrenergic receptor (Homo sapiens) (UniProt P07550); test: Adrenergic beta2 receptor (ADRB2) small molecule agonists, cell-based qHTS assay (AID 1963593);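 further: CHO cells stably overexpressing human ADRB2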
# In short: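 CHO cells stably over-expressing ADRB2 were plated overnight at 37C, then dosed with compounds plus a stimulation mix containing 100uM IBMX and 25uM Ro-20-1724 for 0.5hr at room temperature. cAMP was measured by HTRF competition, 1hr.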
# D(2) dopamine receptor (Homo sapiens), sequence (P14416 whole entry, looked up): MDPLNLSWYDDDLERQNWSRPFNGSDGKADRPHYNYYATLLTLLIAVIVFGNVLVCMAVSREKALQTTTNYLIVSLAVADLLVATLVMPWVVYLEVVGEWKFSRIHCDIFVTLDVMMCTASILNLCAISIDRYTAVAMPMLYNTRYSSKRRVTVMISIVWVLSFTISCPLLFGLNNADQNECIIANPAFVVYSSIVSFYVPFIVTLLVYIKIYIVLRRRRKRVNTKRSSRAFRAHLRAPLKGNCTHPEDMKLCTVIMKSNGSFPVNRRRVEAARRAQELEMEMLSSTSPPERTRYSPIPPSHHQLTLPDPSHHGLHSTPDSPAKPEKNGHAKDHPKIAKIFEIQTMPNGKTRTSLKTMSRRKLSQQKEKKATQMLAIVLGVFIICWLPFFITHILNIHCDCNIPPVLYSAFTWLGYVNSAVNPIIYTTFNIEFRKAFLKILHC
# KiSS-1 receptor (Homo sapiens), sequence (Q969F8 whole entry, looked up): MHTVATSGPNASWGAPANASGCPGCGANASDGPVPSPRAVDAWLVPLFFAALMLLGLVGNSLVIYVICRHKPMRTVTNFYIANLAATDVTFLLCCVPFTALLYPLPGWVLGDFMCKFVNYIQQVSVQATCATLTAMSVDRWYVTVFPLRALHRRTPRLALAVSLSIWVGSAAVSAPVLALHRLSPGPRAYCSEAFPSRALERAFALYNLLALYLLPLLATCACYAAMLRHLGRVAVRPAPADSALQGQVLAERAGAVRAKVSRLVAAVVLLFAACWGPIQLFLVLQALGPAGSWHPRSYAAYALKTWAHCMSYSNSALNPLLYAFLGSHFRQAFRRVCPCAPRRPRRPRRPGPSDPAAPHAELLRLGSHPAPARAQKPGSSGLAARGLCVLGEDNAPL
# Gonadotropin-releasing hormone receptor (Homo sapiens), sequence (P30968 whole entry, looked up): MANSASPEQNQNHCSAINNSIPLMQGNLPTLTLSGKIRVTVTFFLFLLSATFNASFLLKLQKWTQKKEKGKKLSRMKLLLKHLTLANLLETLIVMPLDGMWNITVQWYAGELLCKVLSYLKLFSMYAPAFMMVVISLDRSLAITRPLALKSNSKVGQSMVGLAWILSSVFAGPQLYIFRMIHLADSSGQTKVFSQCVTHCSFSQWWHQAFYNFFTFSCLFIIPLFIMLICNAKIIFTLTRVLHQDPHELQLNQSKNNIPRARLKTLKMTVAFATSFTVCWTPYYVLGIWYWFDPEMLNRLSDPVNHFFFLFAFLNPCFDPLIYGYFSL
# Muscarinic acetylcholine receptor M1 (Homo sapiens), sequence (P11229 whole entry, looked up): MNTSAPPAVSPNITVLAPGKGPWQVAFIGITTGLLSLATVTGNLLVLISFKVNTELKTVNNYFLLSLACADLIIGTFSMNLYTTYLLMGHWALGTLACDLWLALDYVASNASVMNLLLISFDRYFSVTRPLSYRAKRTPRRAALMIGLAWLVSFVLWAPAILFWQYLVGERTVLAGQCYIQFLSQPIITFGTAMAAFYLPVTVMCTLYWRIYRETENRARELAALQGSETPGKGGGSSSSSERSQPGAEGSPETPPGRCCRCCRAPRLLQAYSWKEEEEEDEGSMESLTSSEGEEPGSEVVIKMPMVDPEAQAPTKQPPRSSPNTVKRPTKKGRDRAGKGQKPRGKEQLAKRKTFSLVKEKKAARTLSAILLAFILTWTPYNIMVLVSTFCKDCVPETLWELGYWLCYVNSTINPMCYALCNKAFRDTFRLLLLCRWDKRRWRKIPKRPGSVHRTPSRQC
# Beta-2 adrenergic receptor (Homo sapiens), sequence (P07550 whole entry, looked up): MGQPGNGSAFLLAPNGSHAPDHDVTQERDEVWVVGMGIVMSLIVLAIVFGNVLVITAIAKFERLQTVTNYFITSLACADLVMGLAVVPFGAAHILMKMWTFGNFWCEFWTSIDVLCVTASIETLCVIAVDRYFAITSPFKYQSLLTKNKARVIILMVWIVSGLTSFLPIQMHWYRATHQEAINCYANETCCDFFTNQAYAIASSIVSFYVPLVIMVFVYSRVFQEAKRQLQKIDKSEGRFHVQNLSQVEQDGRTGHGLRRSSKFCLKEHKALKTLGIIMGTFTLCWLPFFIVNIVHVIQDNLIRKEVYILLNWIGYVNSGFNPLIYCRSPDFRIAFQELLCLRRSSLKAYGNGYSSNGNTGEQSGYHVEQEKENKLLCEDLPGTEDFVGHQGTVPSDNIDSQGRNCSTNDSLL
# 5-hydroxytryptamine receptor 2A (Homo sapiens), sequence (P28223 whole entry, looked up): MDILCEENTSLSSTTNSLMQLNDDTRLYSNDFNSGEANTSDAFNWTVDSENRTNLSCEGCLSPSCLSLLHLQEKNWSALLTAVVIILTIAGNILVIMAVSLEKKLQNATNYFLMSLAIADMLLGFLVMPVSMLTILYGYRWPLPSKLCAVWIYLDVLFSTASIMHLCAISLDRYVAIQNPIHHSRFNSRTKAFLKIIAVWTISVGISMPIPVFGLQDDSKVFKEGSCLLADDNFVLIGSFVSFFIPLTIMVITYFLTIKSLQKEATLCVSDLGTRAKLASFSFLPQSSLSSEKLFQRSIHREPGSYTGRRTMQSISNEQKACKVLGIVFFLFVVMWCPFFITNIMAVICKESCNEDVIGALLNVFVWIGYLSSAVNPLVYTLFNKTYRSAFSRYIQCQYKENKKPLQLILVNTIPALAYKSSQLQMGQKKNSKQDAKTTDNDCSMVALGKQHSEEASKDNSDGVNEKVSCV
Compound,Potency [1],Potency [2],Potency [3],Potency [4],Potency [5],Potency [6],Potency [7],Potency [8],Potency [9],Potency [10],Potency [11],Potency [12],Potency [13],Potency [14],Potency [15],Potency [16],Potency [17],Potency [18],Potency [19],Potency [20]
OCC(c1ccc(Cl)cc1)c1ccc(Cl)cc1,inactive,inactive,inactive,inactive,inactive,inactive,inactive,inactive,inactive,inactive,7.48 µM (active),inactive,42.1 µM (active),inactive,inactive,inactive,–,–,–,–
CCCCOCN(C(=O)CCl)c1c(CC)cccc1CC,24.3 µM (active),inactive,inactive,inactive,inactive,inactive,inactive,inactive,inactive,–,inactive,inactive,inactive,inactive,inactive,–,–,–,–,–
OC(c1ccc(Cl)cc1)(c1ccc(Cl)cc1)C(Cl)(Cl)Cl,inactive,inactive,inactive,inactive,inactive,inactive,inactive,inactive,inactive,inactive,inactive,–,26.5 µM (active),–,–,–,inactive,–,–,–
CCCN(CC1CC1)c1c([N+](=O)[O-])cc(C(F)(F)F)cc1[N+](=O)[O-],48.6 µM (active),inactive,inactive,inactive,inactive,inactive,inactive,inactive,inactive,inactive,inactive,inactive,inactive,inactive,inactive,inactive,–,inactive,inactive,–
COCC(C)N(C(=O)CCl)c1c(C)csc1C (stereo unspecified),68.6 µM (active),inactive,inactive,inactive,inactive,inactive,inactive,inactive,inactive,–,–,–,inactive,inactive,inactive,inactive,inactive,inactive,inactive,inactive
NS(=O)(=O)C(F)(F)C(F)(F)C(F)(F)C(F)(F)C(F)(F)C(F)(F)C(F)(F)C(F)(F)F,68.6 µM (active),inactive,inactive,inactive,inactive,inactive,inactive,inactive,inactive,–,inactive,inactive,inactive,0.0022 µM (active),–,–,inactive,–,inactive,inactive
S=C=NCCc1ccccc1,43.4 µM (active),inactive,inactive,inactive,inactive,inactive,inactive,inactive,inactive,inactive,–,inactive,–,inactive,inactive,inactive,inactive,–,inactive,inactive
